Consider five compounds from PubChem BioAssay.

The structures appear in SMILES notation. The source made the active and inactive calls. Unless noted, no rule for the calls is given here.

Assay [1] can be described thus: compounds binding Alexa647 anti-His antibody – biochemical, small-molecule microarray, 635 nm fluorescence, artefact control for SMM control protein annotation, primary screen (AID 1128).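 Also: score merges feature fluorescence with signal-to-noise for each printed compound spot.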 The settings on record: higher = more signal.
In assay [2] the test system is Human papillomavirus type 1a E7 protein (residues 1-88). Briefly: HPV1a E7 small-molecule binders, primary screen, biochemical, small-molecule microarray, residues 1-88, 635 nm (AID 1129). Particulars: small-molecule microarray binding, fluorescence 635 nm; higher = more signal.
In assay [3] the target is Focal adhesion kinase 1 (Homo sapiens) (UniProt Q05397). Briefly: PTK2 protein binding on printed compound slides – biochemical, small-molecule microarray, 635/667 nm fluorescence, BSA, DTT, primary screen (AID 1130).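 Also: composite of spot emission at 667 nm and signal to noise over triplicate slides.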 The settings on record: 635 nm fluorescence, higher = more signal.
Sequence of Focal adhesion kinase 1 (Homo sapiens) (Q05397 whole entry, looked up): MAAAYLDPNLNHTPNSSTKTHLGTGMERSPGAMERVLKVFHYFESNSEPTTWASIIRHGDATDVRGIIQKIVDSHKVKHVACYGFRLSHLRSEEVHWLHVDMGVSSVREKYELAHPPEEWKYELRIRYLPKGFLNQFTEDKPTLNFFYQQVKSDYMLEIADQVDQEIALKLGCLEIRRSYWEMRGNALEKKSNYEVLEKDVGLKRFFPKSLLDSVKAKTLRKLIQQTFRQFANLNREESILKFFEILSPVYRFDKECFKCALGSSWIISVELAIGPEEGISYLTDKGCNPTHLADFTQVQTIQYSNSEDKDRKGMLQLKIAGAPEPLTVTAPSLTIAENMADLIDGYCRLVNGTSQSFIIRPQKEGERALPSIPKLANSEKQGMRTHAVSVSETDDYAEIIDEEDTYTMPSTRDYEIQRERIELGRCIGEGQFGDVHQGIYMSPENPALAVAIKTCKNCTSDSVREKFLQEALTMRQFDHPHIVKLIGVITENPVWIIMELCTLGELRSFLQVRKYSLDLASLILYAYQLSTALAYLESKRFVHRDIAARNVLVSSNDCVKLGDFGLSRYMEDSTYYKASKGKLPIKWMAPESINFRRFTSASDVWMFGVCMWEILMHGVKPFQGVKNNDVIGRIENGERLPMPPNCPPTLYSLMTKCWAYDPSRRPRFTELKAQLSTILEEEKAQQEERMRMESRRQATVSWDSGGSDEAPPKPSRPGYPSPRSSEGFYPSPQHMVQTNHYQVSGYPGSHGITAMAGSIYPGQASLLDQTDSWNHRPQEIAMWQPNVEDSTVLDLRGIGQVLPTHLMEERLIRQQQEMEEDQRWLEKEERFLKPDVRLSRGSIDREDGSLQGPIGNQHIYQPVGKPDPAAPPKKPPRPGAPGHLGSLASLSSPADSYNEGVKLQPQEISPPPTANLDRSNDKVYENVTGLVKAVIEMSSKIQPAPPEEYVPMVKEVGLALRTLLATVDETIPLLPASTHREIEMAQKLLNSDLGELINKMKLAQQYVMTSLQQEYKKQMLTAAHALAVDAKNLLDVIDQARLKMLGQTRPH
For assay [4], the system named is Fibrinogen (Alexa647-labelled). Put plainly: Alexa647-fibrinogen binding to printed small molecules – biochemical, small-molecule microarray, 635/667 nm fluorescence, artefact control for SMM control-protein annotation, profiling panel (AID 1131).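 Also: z-score merges 667 nm fluorescence with per-spot signal-to-noise over triplicate slides.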 The settings on record: fibrinogen-A647 binding fluorescence, higher = more signal.
Assay [5] deals with Follistatin (Homo sapiens) (UniProt P19883). Briefly: FST protein binding to printed compounds – biochemical, small-molecule microarray, 635/667 nm fluorescence, primary screen (AID 1132). The settings on record: 635 nm fluorescence, higher = more signal.
Sequence of Follistatin (Homo sapiens) (P19883 whole entry, looked up): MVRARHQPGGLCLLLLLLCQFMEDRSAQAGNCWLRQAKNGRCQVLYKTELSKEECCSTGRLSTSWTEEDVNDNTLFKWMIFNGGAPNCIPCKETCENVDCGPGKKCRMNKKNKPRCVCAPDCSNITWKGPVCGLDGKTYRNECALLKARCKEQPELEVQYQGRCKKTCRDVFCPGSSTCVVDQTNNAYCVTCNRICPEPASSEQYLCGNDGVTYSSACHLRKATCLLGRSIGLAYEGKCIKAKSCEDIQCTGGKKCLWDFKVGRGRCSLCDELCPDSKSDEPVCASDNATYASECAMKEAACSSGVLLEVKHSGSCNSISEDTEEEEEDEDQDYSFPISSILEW
For assay [6], the target named is Fibroblast growth factor 2 (Homo sapiens) (UniProt P09038). Put plainly: basic fibroblast growth factor binding to printed compounds – biochemical, small-molecule microarray, 635/667 nm fluorescence, primary screen (AID 1133). The settings on record: FGF2, fluorescence 635/667, higher = more signal.
Sequence of Fibroblast growth factor 2 (Homo sapiens) (P09038 whole entry, looked up): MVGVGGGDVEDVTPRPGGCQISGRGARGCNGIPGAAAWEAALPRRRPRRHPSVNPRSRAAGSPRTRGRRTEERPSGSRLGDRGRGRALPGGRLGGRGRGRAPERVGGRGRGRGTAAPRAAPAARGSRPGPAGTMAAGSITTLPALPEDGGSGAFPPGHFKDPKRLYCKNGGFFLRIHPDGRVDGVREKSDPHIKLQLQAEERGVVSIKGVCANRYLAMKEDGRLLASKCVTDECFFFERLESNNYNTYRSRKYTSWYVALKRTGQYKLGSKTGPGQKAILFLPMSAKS
The nature of assay [7]: JC-1 mitochondrial potential readout, lung cancer cells – cell-based, A549, JC-1 fluorescence, basal, 24 h, 100 nL, profiling panel (AID 1138).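 Also: A549 lung adenocarcinoma cells under basal conditions with no added stimulus; test concentration not given here.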 The settings on record: higher = more signal.
The next assay concerns Lefty1. Briefly: Lefty1 protein binding to printed compounds – biochemical, small-molecule microarray, 635/667 nm fluorescence, primary screen (AID 1139). Particulars: fluorescence 635/667, higher = more signal.
In assay [8] the test system is wheat germ agglutinin (Triticum aestivum), Alexa647-labelled. Put plainly: Alexa647-WGA lectin binding to printed small molecules – biochemical, small-molecule microarray, 635/667 nm fluorescence, artefact control for SMM control-protein annotation, profiling panel (AID 1140).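 Also: score merges 667 nm feature emission with signal to noise over triplicate slides.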 Particulars: WGA-A647 binding, 635 nm fluorescence, higher = more signal.
The target in assay [9] is Luciferin 4-monooxygenase (Photinus pyralis) (UniProt P08659). Briefly: inhibition of purified Photinus pyralis luciferase – biochemical, luminescence, purified enzyme, 2006 set, primary screen (AID 1141).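 Also: cell-free assay with purified firefly luciferase at 100 ng per well in PBS; test concentration not given here.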 The settings on record: purified firefly luciferase, SteadyGlo luminescence, 30 min; higher = more signal, called active from +8 up or from −8 down.
Sequence of Luciferin 4-monooxygenase (Photinus pyralis) (P08659 whole entry, looked up): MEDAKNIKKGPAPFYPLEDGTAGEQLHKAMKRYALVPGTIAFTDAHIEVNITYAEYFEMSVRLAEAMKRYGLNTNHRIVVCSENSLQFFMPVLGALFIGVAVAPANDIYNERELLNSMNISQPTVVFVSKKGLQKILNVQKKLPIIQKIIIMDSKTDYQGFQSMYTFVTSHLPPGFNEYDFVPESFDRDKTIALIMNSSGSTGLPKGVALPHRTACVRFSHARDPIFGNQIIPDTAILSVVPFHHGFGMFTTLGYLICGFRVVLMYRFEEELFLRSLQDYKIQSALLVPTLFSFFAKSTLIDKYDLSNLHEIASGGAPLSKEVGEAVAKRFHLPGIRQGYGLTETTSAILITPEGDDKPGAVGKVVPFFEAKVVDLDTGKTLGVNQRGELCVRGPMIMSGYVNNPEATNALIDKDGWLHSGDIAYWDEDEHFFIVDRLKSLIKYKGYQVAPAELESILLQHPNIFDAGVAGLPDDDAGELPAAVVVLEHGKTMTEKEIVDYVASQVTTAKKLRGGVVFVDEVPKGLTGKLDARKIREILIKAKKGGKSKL
The test system of assay [10] is Wnt5a (protein binding on small-molecule microarray). Put plainly: small molecules binding Wnt5a protein – biophysical, small-molecule microarray, 635/667 nm fluorescence, primary screen (AID 1142).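 Also: fluorescence read at 667 nm with signal to noise per printed feature.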 The settings on record: 635 nm fluorescence, higher = more signal.
Assay [11] is described as follows: ATP-based viability of Huh7 replicon cells – cell-based, CellTiter-Glo luminescence, basal, 48 h, cytotoxicity control for HCV replication inhibitor project, primary screen (AID 1143).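 Also: Huh7 hepatoma cells carrying a hepatitis C replication reporter with no stimulus; test concentration not given here.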 Particulars: higher = more signal, called active from +8 up or from −8 down.
Assay [12] in a line: Pseudomonas biofilm growth suppression – PAO1 strain, BacTiter-Glo luminescence, LB-PBS, primary screen (AID 1144). Particulars: P. aeruginosa PAO1 biofilm, 12 h, higher = more signal.
Assay [13] in a line: basal CRE-LacZ reporter activity in PC12 – cell-based, unstimulated, primary screen (AID 1145). The settings on record: no forskolin, luminescence, 4.5 h, higher = more signal, called active from +8 up or from −8 down.
Assay [14] is described as follows: forskolin-driven CRE-LacZ activity in PC12 – cell-based, CRE-LacZ reporter, forskolin-stimulated, primary screen (AID 1146).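 Also: PC12 cells with 6xCRE LacZ reporter stimulated by forskolin 10 µM; beta-galactosidase reporter signal reflecting CREB driven transcription.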 Particulars: luminescence, 4.5 h, higher = more signal, called active from +8 up or from −8 down.
Assay [15] concerns the target Streptavidin (Streptomyces avidinii) (UniProt P22629). Briefly: compounds binding control protein streptavidin – biophysical, small-molecule microarray, 635/667 nm fluorescence, artefact control for SMM compound annotation, primary screen (AID 1147).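 Also: signal reflects streptavidin binding to arrayed compounds as a control protein.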 The settings on record: higher = more signal.
Assay [16] can be described thus: probe aInhba binding on compound microarray – biochemical, small-molecule microarray, 635/667 nm fluorescence, primary screen (AID 1148).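 Also: score merges 667nm spot fluorescence with signal-to-noise for antibody binding to printed compounds.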 Particulars: higher = more signal.
Assay [17] addresses Torsin-1A (Homo sapiens) (UniProt O14656). Put plainly: TOR1A wild-type binding on microarray – cell lysate, small-molecule microarray, lysate, 635/667 nm, primary screen (AID 1149). Particulars: COS7 hTOR1A-WT lysate, 635 nm fluorescence, higher = more signal.
The target is the same in assay [18]. Briefly: torsin A mutant lysate binding on microarrays – cell lysate, small-molecule microarray, COS7 lysate, 635/667 nm fluorescence, primary screen (AID 1150).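 Also: score pools 667 nm emission and signal to noise measuring lysate protein binding.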 Particulars: COS7 hTOR1A mutant lysate, 635 nm fluorescence, higher = more signal.
Assay [19] has as its system Sonic hedgehog protein (Shh). Briefly: Sonic hedgehog microarray binding compounds – biochemical, small-molecule microarray, 635/667 nm fluorescence, primary screen (AID 1151).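 Also: Shh protein binding to compounds spotted on small-molecule microarray slides; score combines spot fluorescence intensity with signal-to-noise across triplicate slides.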 Particulars: 635 nm fluorescence, higher = more signal.

Sequence of Streptavidin (Streptomyces avidinii) (P22629 whole entry, looked up): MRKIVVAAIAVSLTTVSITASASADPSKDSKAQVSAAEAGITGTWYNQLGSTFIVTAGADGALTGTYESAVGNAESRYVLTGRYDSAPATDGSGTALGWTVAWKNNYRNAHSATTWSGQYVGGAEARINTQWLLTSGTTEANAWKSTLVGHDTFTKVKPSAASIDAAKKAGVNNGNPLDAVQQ
Sequence of Torsin-1A (Homo sapiens) (O14656 whole entry, looked up): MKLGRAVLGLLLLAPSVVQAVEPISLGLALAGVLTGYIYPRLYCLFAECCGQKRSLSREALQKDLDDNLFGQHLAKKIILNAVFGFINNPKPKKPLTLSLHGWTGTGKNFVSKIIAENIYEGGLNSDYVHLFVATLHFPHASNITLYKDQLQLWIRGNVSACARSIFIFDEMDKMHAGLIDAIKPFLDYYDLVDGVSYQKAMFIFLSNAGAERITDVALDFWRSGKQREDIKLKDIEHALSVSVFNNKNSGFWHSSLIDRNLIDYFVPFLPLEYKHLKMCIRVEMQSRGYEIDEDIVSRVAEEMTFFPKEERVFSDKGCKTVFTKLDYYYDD

Take `COCCCNC(=O)[C@]1(Cc2ccccc2N=[N+]=[N-])N=C(c2ccc(OCCCO)cc2)O[C@@H]1c1ccccc1`: the composite z-score worked out at 2.96 in assay [1]; 1.24 in assay [2]; 1.05 in assay [3]; 0.977 in assay [4]; 1.25 in assay [5]; 0.94 in [6]. The composite z-score is -0.252 in the assay with Lefty1; 1.3 in assay [8]; 0.637 in assay [10]; 1.58 in assay [15]; 0.974 in [16]; 0.303 in the assay with Torsin-1A (Homo sapiens) [17]. For the same compound, the figures for the composite z-score (with Torsin-1A (Homo sapiens) [18]; in assay [19]) were 1.09 and -0.223, respectively. The z-score was 2.2 in assay [7]; -1.9 (inactive) in assay [9]; -3.94 (inactive) in [11]; 0.542 (inactive) in assay [12]; 1.76 (inactive) in assay [13]; -1.66 (inactive) in assay [14].
`CC1C2C(CCCO)=CC(C3C(=O)N(C(N)=O)C(=O)C23)N1Cc1cccc(OC(F)(F)F)c1` (stereo not given): the composite z-score in [1] came out at 0.632; in [2], 1.11; in assay [3], 0.314; in assay [4] it was 0.646; in assay [5], 0.0794; in [6] it was 0.438. For the same compound, the composite z-score was 0.216 in the assay on Lefty1; 0.576 in assay [8]; -0.0205 in assay [10]; 0.664 in assay [15]; -0.0531 in [16]; 0.438 in the assay with Torsin-1A (Homo sapiens) [17]. Besides, the values for the composite z-score (with Torsin-1A (Homo sapiens) [18]; in assay [19]) were 0.6 and 0.396, respectively. The z-score was -0.341 in [7]; -0.0224 (inactive) in assay [9]; 0.897 (inactive) in assay [11]; 0.206 (inactive) in assay [12]; -0.233 (inactive) in assay [13]; 0.693 (inactive) in assay [14].
Turning to `[N-]=[N+]=NCc1ccccc1[C@H]1OC(c2ccc(OCCCO)cc2)=N[C@@]1(Cc1ccccc1N=[N+]=[N-])C(=O)O`, the composite z-score in [1] is 2.02; in assay [2], 1.2; in assay [3] it was 1.03; in assay [4], 0.899; in [5] it was 1.21; in [6], 0.134. In addition, the composite z-score with Lefty1 came out at 0.0929; in assay [8], 1.23; in [10] it was 0.322; in assay [15], 1.55; in assay [16] it was 0.147; with Torsin-1A (Homo sapiens) [17] it was 0.136. Further, the results for the composite z-score (with Torsin-1A (Homo sapiens) [18]; in assay [19]) were 0.691 and -0.141, respectively. For the same compound, the z-score is -0.0184 in assay [7]; -4.21 (inactive) in assay [9]; -1.16 (inactive) in [11]; 0.159 (inactive) in [12]; -0.137 (inactive) in [13]; -0.763 (inactive) in [14].
For the compound `O=C1OCCC/C=C\[C@H]2OC34C=CCN(Cc5ccccc5)C(=O)[C@H]3N(CCO)C(=O)[C@@H]4C12` (stereo not given in full), the composite z-score was -0.941 in assay [1]; 0.444 in assay [2]; -0.287 in assay [3]; -0.956 in assay [4]; -0.296 in [5]; -0.259 in assay [6]. Also, the composite z-score with Lefty1 is 0.398; in [8], -0.889; in assay [10], 0.0691; in [15] it was -1.06; in assay [16] it was 0.225; in the assay with Torsin-1A (Homo sapiens) [17], 1.3. Moreover, the composite z-score in the assay with Torsin-1A (Homo sapiens) [18] came to 0.232; in [19] it was 1.87. Moreover, the z-score was 1.64 in assay [7]; -1.56 (inactive) in assay [9]; 0.347 (inactive) in [11]; -1.38 (inactive) in [12]; -0.0899 (inactive) in assay [13]; -0.0501 (inactive) in assay [14].
On to `COc1ccc([Si](C)(C)[C@@H]2[C@@H](CC(=O)N3CCC[C@H]3CO)O[C@]3(C(=O)N(Cc4cccc(N5C(=O)c6cccc7cccc5c67)c4)c4ccccc43)[C@H]2C)cc1`, for which the composite z-score in assay [1] is 1.2; in assay [2] it was 1.03; in assay [3], 0.948; in assay [4], 0.584; in assay [5] it was 1.16; in assay [6], 1.43. The composite z-score in the assay on Lefty1 was 0.839; in [8], 1.21; in assay [10] it was 0.614; in assay [15], 0.609; in assay [16], -0.129; with Torsin-1A (Homo sapiens) [17], 0.729. Besides, the composite z-score in the assay with Torsin-1A (Homo sapiens) [18] stood at 0.499; in [19], 1.42. Further, the z-score is -0.0137 in assay [7]; -0.0921 (inactive) in assay [9]; -5.86 (inactive) in assay [11]; -0.334 (inactive) in [12]; 0.819 (inactive) in assay [13]; -1.41 (inactive) in assay [14].
